Assay outcomes (PubChem)
ELG1 repair inh: blocks ELG1-dependent DNA repair in HEK293T cells | HEK293T ELG1-luciferase reporter, luminescence, 16 h; DNA damage induced by 5-fluorouridine | Potency, µM (titrated, usually from 46.1 µM), inactives show at the top dose activity change, negative = inhibition, actives largely listed as inhibitors | 2.3% of 330,000 active | AID 504467; also: potency is read from the fitted curve at half-maximal effect; nearly all actives have a fitted effect of over 55% in size
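DMSO vehicle served as the neutral condition. Each well held 2,000 cells given 5-fluorouridine plus compound; after 16 hr at 37 °C/5% CO2, ONE-Glo was added and luciferase measured 30 min later.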
DT40 TDP1 no CPT: qHTS for Inhibitors of human tyrosyl-DNA phosphodiesterase 1 (TDP1): qHTS in cells in absence of CPT | AID 686978, 2013 | DT40 Tdp1-/- hTDP1 cells, no CPT, ATP luminescence, 48 h | Potency, µM (top dose mostly 46.2 µM), inactives show at the highest dose activity change, negative = growth inhibition, actives largely listed as inhibitors | 15% of 420,000 active; also: potency is read from the fitted curve at half-maximal effect; nearly all actives have a fitted effect of over 55% in size
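Compound effects on proliferation are scored in DT40 Tdp1-/-;hTDP1 cells in the absence of CPT. ATP levels (CellTiter-Glo luminescence) are recorded after a ≥48 hr, 37 °C incubation.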
DT40 TDP1 CPT: DT40-hTDP1 cell growth loss with CPT | 12% of 420,000 active | AID 686979 | Potency, µM (highest dose often 46.2 µM), for inactives: at the top dose activity change, negative = growth inhibition, most hits filed as inhibitors | chicken DT40 Tdp1-/-;hTDP1 cells + 20 nM CPT, ATP luminescence, 48 h; also: potency is read from the fitted curve at half-maximal effect; nearly all actives have a fitted effect of over 55% in size
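Chicken DT40 Tdp1-/- cells complemented with human TDP1, 400 cells/well, exposed to compounds plus 20 nM camptothecin for at least 48 h at 37 C; viability read as ATP content by CellTiter-Glo luminescence.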
TDP1 inh: TDP1 (human) enzyme inhibition; recombinant TDP1, AlphaScreen DNA substrate cleavage; Potency, µM (doses to about 130 µM), for inactives: at the highest dose activity change, negative = inhibition, hits mostly inhibitors; 0.28% of 350,000 active; AID 485290; also: potency is read from the fitted curve at half-maximal effect; nearly all actives have a fitted effect of over 40% in size
Target sequence (Q9NUW8 whole entry, looked up): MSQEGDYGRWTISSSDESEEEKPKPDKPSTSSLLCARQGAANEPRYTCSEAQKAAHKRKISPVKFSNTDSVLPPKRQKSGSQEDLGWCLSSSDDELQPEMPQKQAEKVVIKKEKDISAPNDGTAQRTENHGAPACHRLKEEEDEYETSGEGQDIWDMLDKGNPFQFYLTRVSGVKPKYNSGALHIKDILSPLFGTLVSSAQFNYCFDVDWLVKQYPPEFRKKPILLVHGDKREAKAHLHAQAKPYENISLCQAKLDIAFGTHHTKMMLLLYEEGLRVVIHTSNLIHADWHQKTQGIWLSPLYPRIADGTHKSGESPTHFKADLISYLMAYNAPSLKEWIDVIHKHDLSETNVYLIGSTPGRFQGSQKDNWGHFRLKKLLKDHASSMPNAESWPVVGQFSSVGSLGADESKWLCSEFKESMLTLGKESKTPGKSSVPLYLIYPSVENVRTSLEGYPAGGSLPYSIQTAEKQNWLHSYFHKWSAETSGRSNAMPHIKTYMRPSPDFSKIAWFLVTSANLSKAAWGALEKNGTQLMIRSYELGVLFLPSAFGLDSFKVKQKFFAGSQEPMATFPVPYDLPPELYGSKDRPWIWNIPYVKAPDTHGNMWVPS
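E. coli-derived human Tdp1, 1 nM final. Cpd preinc 15 min RT; substrate 15 nM final, 5 min RT; AS bead mix 10 ug/ml final, 10 min RT. Signal loss = tyrosine-FITC cleavage. No-enzyme wells = max signal.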
IL1B secr inh: inhibitors of inflammasome signaling (IL-1 beta secretion); THP-1 LPS/ATP IL-1B secretion, AlphaLISA, 16 h; stronger effect = lower value; activity change, % at 57.5 µM; 4.7% of 360,000 active; in the data active = activity change below about -50%; inconclusive = mostly about -30% to -49%
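THP-1 cells pretreated 1 hr with compounds (up to 57.5 uM final), then stimulated with LPS (250 ng/mL final) plus ATP (1.25 mM final); secreted IL-1B measured by AlphaLISA after 16 hr, decreased signal indicating inhibition.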
Giardia kill: Giardia lamblia killing | Giardia lamblia trophozoite viability | activity change, % at 7.66 µM, hits read low | 0.15% of 340,000 active | AID 540267; in the data active = activity change below about -80%; inconclusive = between about -30% and that limit;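 also: parasites exposed to compound for two days anaerobically before the ATP read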
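Media and compound were dispensed first, then trophozoites at 100 cells/well; plates sat 48 hrs at 37 deg C without oxygen before ATP luminescence reagent was added and read after 15-30 min at room temperature.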
* marks the source's active call; other numbers are inactive results; [ ] = dose if it differs, or a comment. In the library only some 19% were active in any assay of this set; here they are far more common. Unless noted, calls follow the shape of the dose curve; as a rule, active = well fitted curve in the direction sought with a large enough effect; inconclusive = small, poorly fitted or top-dose-only effect, or another doubt; inactive = no such curve, though single readings can be large; an effect the other way counts as inactive or inconclusive. % is scaled to controls: 0 for no effect and ±100 for the full control effect.

`O=C(Nc1ccc(F)cc1)c1cccnc1Oc1ccccc1` gave ELG1 repair inh -3%, DT40 TDP1 no CPT 5%, DT40 TDP1 CPT 0%, IL1B secr inh -12 and Giardia kill -2.
Screening COC(=O)/C=C1/SC(=NC(=O)c2ccccc2)NC1=O returned ELG1 repair inh 6%, DT40 TDP1 no CPT 21µM*, DT40 TDP1 CPT inconclusive, TDP1 inh -3%, IL1B secr inh -3 and Giardia kill 5.
For CN(C)S(=O)(=O)c1ccc(Cl)c(C(=O)Nc2ccc(S(=O)(=O)N3CCOCC3)cc2)c1 the results were ELG1 repair inh 16µM*, DT40 TDP1 no CPT 9.2µM*, DT40 TDP1 CPT 10µM*, TDP1 inh 2%, IL1B secr inh 8 and Giardia kill -4.
O=c1cc(CSc2ccccc2)nc(-c2ccncc2)[nH]1 was read as ELG1 repair inh -4%, DT40 TDP1 no CPT -12%, DT40 TDP1 CPT 14%, TDP1 inh 3%, IL1B secr inh -7 and Giardia kill 11.
Screening CCN1CCc2c(sc(NC(=O)c3ccc4ccccc4c3)c2C(N)=O)C1 returned ELG1 repair inh inconclusive and TDP1 inh 6%.
`CC(=O)Nc1ccc(OC(F)(F)C(F)F)c(NC(C)=O)c1` gave ELG1 repair inh -4%, DT40 TDP1 no CPT -9%, DT40 TDP1 CPT -7%, TDP1 inh 3%, IL1B secr inh 13 and Giardia kill -6.
For O=C(Nc1nccs1)c1cn(-c2ccccc2)nc1-c1ccncc1 the results were ELG1 repair inh inconclusive, DT40 TDP1 no CPT -23%, DT40 TDP1 CPT -10%, TDP1 inh 79µM*, IL1B secr inh -17 and Giardia kill 3.
For CCCC(C)C(=O)Nc1nc(C)c(-c2csc(Nc3ccccc3OC)n2)s1 (centres undefined) the results were ELG1 repair inh inconclusive, DT40 TDP1 no CPT 23µM*, DT40 TDP1 CPT 16µM*, TDP1 inh 8%, IL1B secr inh 3 and Giardia kill -2.
For CSc1ccc(S(=O)(=O)NCC(=O)OCC(=O)N2CC(C)CC(C)C2)cc1[N+](=O)[O-] (centres undefined) the results were ELG1 repair inh 5%, DT40 TDP1 no CPT 9%, DT40 TDP1 CPT 1%, TDP1 inh 2%[0.505 µM], IL1B secr inh -1 and Giardia kill 13.
For Cc1ccc(NC(=O)c2c3c(nc4ccccc24)CCC3)cc1S(=O)(=O)N(C)C the results were ELG1 repair inh 11%, DT40 TDP1 no CPT inconclusive, DT40 TDP1 CPT 16µM*, TDP1 inh -11%, IL1B secr inh 24 and Giardia kill 9.
Cc1oc2cc(O)ccc2c(=O)c1Oc1ccccc1 was read as ELG1 repair inh inconclusive, DT40 TDP1 no CPT 5.8µM*, DT40 TDP1 CPT 6.5µM*, TDP1 inh 4%, IL1B secr inh 32 and Giardia kill -22.
COCCNC(=S)NNc1ccccc1[N+](=O)[O-] was read as ELG1 repair inh -5%, DT40 TDP1 no CPT 4%, DT40 TDP1 CPT 2%, TDP1 inh 6%, IL1B secr inh -8 and Giardia kill 5.
O=C(NCc1ccc(F)cc1)c1cc(C2CCCCN2C(=O)OCCF)on1 (centres undefined) was read as DT40 TDP1 no CPT inconclusive, DT40 TDP1 CPT inconclusive and IL1B secr inh -3.
`Cc1ccc(S(=O)(=O)NCC(C)NC(=O)CN2CCOCC2)cc1` (centres undefined) gave ELG1 repair inh 14%, DT40 TDP1 no CPT -7%, DT40 TDP1 CPT -1%, TDP1 inh 13%, IL1B secr inh 10 and Giardia kill 1.
Clc1cccc(CNc2nnnn2-c2ccccc2)c1 was read as ELG1 repair inh inconclusive, DT40 TDP1 no CPT 16µM*, DT40 TDP1 CPT inconclusive, TDP1 inh 3%, IL1B secr inh 41 and Giardia kill 1.
For Oc1ccc(-c2[nH]ncc2-c2cccc3cccnc23)c(O)c1 the results were ELG1 repair inh inconclusive, DT40 TDP1 no CPT inconclusive, DT40 TDP1 CPT 23µM*, TDP1 inh -1%, IL1B secr inh -25 and Giardia kill -2.
`Oc1ccc(Nc2nc(N3CCCC3)c3ccccc3n2)cc1` gave ELG1 repair inh 8%, DT40 TDP1 no CPT 21µM*, DT40 TDP1 CPT 26µM*, TDP1 inh 7%, IL1B secr inh -99* and Giardia kill 52.
CC1(C(=O)Nc2ccc(Cl)c(Cl)c2)CCN1Cc1cc2ccccc2o1 (centres undefined) was read as DT40 TDP1 no CPT -24%, DT40 TDP1 CPT -14% and IL1B secr inh 0.
For COCc1c(Br)c(C)nc2sc3c(=O)n(-c4cccc(Br)c4)nnc3c12 the results were DT40 TDP1 no CPT 0%, DT40 TDP1 CPT -2% and TDP1 inh -2%.
CCCCn1c(SCC(=O)NC2CC2)nc2ccccc2c1=O was read as ELG1 repair inh inconclusive, DT40 TDP1 no CPT 5%, DT40 TDP1 CPT 3%, TDP1 inh 2%, IL1B secr inh -4 and Giardia kill 5.
For c1cc(C2CCN(Cc3nc(-c4ccc5c(c4)OCO5)no3)CC2)ccn1 the results were ELG1 repair inh inconclusive, DT40 TDP1 no CPT 12µM*, DT40 TDP1 CPT 21µM*, TDP1 inh 2%, IL1B secr inh -26 and Giardia kill -25.
Screening COc1ccc(-n2nnnc2SCC(=O)c2ccc3c(c2)OCCO3)c(OC)c1 returned ELG1 repair inh -9%, DT40 TDP1 no CPT 13µM*, DT40 TDP1 CPT inconclusive, TDP1 inh 1%, IL1B secr inh -2 and Giardia kill -6.
COc1ccccc1CNc1cc(-c2cccnc2)ncn1 was read as DT40 TDP1 no CPT -18% and DT40 TDP1 CPT inconclusive.
C=CSc1sc(Cl)c(N2CCOCC2)c1[N+](=O)[O-] was read as ELG1 repair inh 8%, DT40 TDP1 no CPT inconclusive, DT40 TDP1 CPT 0%, TDP1 inh 3%, IL1B secr inh -105* and Giardia kill -13.
